An excerpt weighted towards active compounds, which were near 1.9% of everything screened.
Neddylation inh – inhibitors of human cullin neddylation. P61081+Q13564. TR-FRET cullin neddylation, biochemical. inhibition, % at 25 µM. 360,000 tested, 0.58% active. AID 651699; in the data active = inhibition above about 36%
Bfl-1 A1 inh – inhibitors of the anti-apoptotic protein A1, read as caspase activation; caspase activation, % (concentration not given with the values); MEF A1-2A-BIM cells, Caspase-Glo 3/7 luminescence, 3 h; percent of clofoctol response, vehicle zero; 330,000 tested, 0.066% active;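 active = over half of replicate activation scores above 10%, or exactly half above 10 with the replicate mean above 10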
dFosB activator – enhances mouse delta FosB homodimer DNA binding; P13346; purified delta FosB, TAMRA-CDK5 oligo fluorescence polarization; percent of positive-control signal above neutral wells; activation, % at 25 µM; 340,000 tested, 0.99% active; AID 493131;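 active = mean activation above about 17%, with every replicate also reaching it, limit read from the data, passing the limit was not always enough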
Target sequence (P13346 whole entry, looked up): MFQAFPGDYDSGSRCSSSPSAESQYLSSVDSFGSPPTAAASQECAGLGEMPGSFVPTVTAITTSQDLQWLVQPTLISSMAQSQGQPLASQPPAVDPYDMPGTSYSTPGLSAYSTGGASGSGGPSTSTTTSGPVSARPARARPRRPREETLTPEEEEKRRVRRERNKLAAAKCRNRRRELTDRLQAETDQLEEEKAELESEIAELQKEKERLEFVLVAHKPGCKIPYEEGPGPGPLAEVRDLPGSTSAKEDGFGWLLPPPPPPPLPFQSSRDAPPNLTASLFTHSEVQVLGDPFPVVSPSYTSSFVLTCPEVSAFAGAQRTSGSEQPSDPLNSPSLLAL
Vif imaging – HIV Vif inhibition; HEK293T cells, Vif self-association by quenched fluorescence, imaging, 24 h; inhibition, % at 7.49 µM; 340,000 tested, 0.35% active; in the data active = inhibition above about 50%, passing the limit was not always enough
GSIS activator – primary screen for activators of insulin secretion dependent on glucose, INS-1E cells, GLuc reporter luminescence | INS-1E GLuc reporter insulin secretion, 2-3 h | activation, % at 16.6 µM | 370,000 tested, 0.61% active;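 active = lowest replicate activation of at least 40%, so every replicate reaches that level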
Neddyl inh conf – confirmation of human cullin neddylation inhibitors; shares compounds with Neddylation inh; TR-FRET cullin neddylation biochemical assay; calls only at 25 µM; 1,800 tested, 13% active; AID 652217; in the data active = inhibition above about 40%;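 also: neddylation substrate is the cullin 1 ring ligase complex with SKP2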
Large screens that a line does not name were inactive (follow-up assays come after a bar, where shown).

CC(=O)Cc1nsc(NC(=O)c2ccc(-c3cccc(C(F)(F)F)c3)o2)n1	none (no result: Vif imaging)
COc1ccc2c(c1)c1ncn(CCN3CCCC3)c(=O)c1n2C	none (not shown: Neddylation inh, GSIS activator)
COc1ccc(S(=O)(=O)N(C)C[C@@H]2Oc3ccc(NC(=O)CCCCCC(=O)Nc4ccccc4N)cc3CC(=O)N([C@H](C)CO)C[C@H]2C)cc1	none (no result: Neddylation inh, Bfl-1 A1 inh, dFosB activator, Vif imaging)
COc1cccc(/C=N/Nc2ncc(C)c(=O)[nH]2)c1OC	Neddylation inh 40 | Neddyl inh conf inactive
Cc1ccccc1NC(=O)Cn1nnc(C(=O)NCc2ccco2)c1N	none
CO[C@H]1CN(C)C(=O)c2ccc(NC(=O)c3nc4ccccc4s3)cc2OC[C@H](C)N(Cc2ccncc2)C[C@H]1C	none (no result: Neddylation inh, Bfl-1 A1 inh, dFosB activator, Vif imaging)
COCCOC(=O)c1cc(C(=O)c2cc(F)ccc2O)coc1=N	Neddylation inh 47 (no result: GSIS activator) | Neddyl inh conf inactive
Cc1ccc2nc(C)cc(C(=O)OCC(=O)Nc3cccnc3Cl)c2c1	Neddylation inh 44 | Neddyl inh conf inactive
O=C(O)C[C@H]1CC[C@H]2[C@@H](COC[C@H](O)CN2S(=O)(=O)c2ccc(F)cc2)O1	none (no result: Neddylation inh, Bfl-1 A1 inh, dFosB activator, Vif imaging)
COc1ccc2cc(C#N)c(SCC(=O)Nc3nonc3C)nc2c1	none
Cn1c(=O)c2nc(NCc3ccccc3)cnc2n(C)c1=O	Neddylation inh 64 | Neddyl inh conf active
COc1ccc(-c2nn(-c3ccccc3)cc2/C=N/Nc2ccc(Cl)c(C(=O)O)c2)cc1OC	Neddylation inh 44 | Neddyl inh conf inactive
Cc1ccc(S(=O)(=O)Nc2ccc3c(c2)C(=O)N([C@H](C)CO)C[C@H](C)[C@@H](CN(C)Cc2ccc(C(=O)O)cc2)OCCCC[C@H](C)O3)cc1	none (no result: Neddylation inh, Bfl-1 A1 inh, dFosB activator, Vif imaging)
COc1cc2c(cc1OC)-c1cc(NCc3ccccn3)nc(=O)n1CC2	Neddylation inh 39, GSIS activator 63 | Neddyl inh conf active
Cc1cc(N2CCN(C)CC2)nc2ccc(NC(=O)CCC(=O)NCCc3ccc(Cl)cc3)cc12	Neddylation inh 42 (no result: Bfl-1 A1 inh) | Neddyl inh conf inactive
O=C(O)c1ccc(COc2ccccc2[N+](=O)[O-])o1	none
CCC(=O)Nc1ccc2c(c1)C(=O)N(C)C[C@H](OC)[C@@H](C)CN(Cc1ccccn1)[C@@H](C)CO2	none (no result: Neddylation inh, Bfl-1 A1 inh, dFosB activator, Vif imaging)
Nc1nc2ccccc2nc1N	Neddylation inh 43 (no result: Vif imaging, GSIS activator) | Neddyl inh conf active
COC(=O)c1ccc(CNC(=O)COC(=O)/C=C/c2cccc(OC)c2)cc1	Neddylation inh 46 (no result: Bfl-1 A1 inh, dFosB activator) | Neddyl inh conf inactive
CCN(Cc1cc(OC)c(OC)c(OC)c1)S(=O)(=O)c1ccccc1Br	none (no result: Neddylation inh, Bfl-1 A1 inh, dFosB activator, Vif imaging)
CC(=O)c1c(C)[nH]c(C(=O)COc2ccc3ccc(=O)oc3c2)c1C	Neddylation inh 47 (no result: Vif imaging) | Neddyl inh conf inactive
CC(C)c1ccc(OC(=O)c2cccc(S(=O)(=O)N3CCN(C)CC3)c2)cc1	none
O=C(CN1CCOCC1)NCC[C@@H]1CC[C@H](NC(=O)Nc2ccc(F)cc2)[C@@H](CO)O1	none (no result: Neddylation inh, Bfl-1 A1 inh, dFosB activator, Vif imaging)
CN(C)CCN(C(=O)CCc1ccccc1)c1nc2c(F)cc(F)cc2s1	none
COc1ccc(NC(=O)Nc2ccc3c(c2)C(=O)N([C@@H](C)CO)C[C@@H](C)[C@@H](CN(C)C(=O)NC2CCCCC2)OCCCC[C@@H](C)O3)cc1	none (no result: Neddylation inh, Bfl-1 A1 inh, dFosB activator, Vif imaging)
COc1ncccc1-c1nnn(-c2ccc(Cl)nc2)n1	Neddylation inh 31 | Neddyl inh conf inactive
C[C@@H]1CN([C@@H](C)CO)C(=O)c2cc(/C=C/c3ccccc3)cnc2O[C@@H]1CN(C)S(=O)(=O)c1ccc(F)cc1	Neddylation inh 41 (no result: Bfl-1 A1 inh, dFosB activator) | Neddyl inh conf inactive
Cc1c(OC(C)C(=O)NCC2CCC(C(=O)O)CC2)ccc2c3c(c(=O)oc12)CCCC3 (stereo not drawn)	Neddylation inh 55 | Neddyl inh conf inactive
COc1ccc(C(=O)OC(C)CN2CCOCC2)cc1OC (stereo not drawn)	Neddylation inh 40 (no result: GSIS activator) | Neddyl inh conf inactive
COc1ccc(-c2oc3ncnc(NCCCN(C)C)c3c2-c2ccc(OC)cc2)cc1	none (not shown: Neddylation inh)
CCC(=O)Nc1c(-c2ccc(C)cc2)nc2ccc(C)cn12	Neddylation inh 47 | Neddyl inh conf inactive
Cc1cc(=O)oc2cc(NC(=S)NNC(=O)c3c(Cl)cnn3C)ccc12	Neddylation inh 52 | Neddyl inh conf inactive
Cc1ccc2cc(C#N)c(N3CCN(C)CC3)nc2c1	none (no result: GSIS activator)
CCCC(=O)Nc1ccc2c(c1)C(=O)N(C)[C@@H]1CC[C@H](CC(=O)N3CCc4ccccc4C3)O[C@H]1CO2	none (no result: Neddylation inh, Bfl-1 A1 inh, dFosB activator, Vif imaging)
CO[C@H]1CN(C)C(=O)c2ccc(NS(=O)(=O)c3ccccc3)cc2OC[C@H](C)N(C)C[C@H]1C	none (no result: Neddylation inh, Bfl-1 A1 inh, dFosB activator, Vif imaging)
C=CCn1cc(-c2cccc(Cl)c2)cc(C#N)c1=O	Neddylation inh 41 | Neddyl inh conf inactive
Cc1ccc(N(C(C)C(=O)O)S(=O)(=O)c2c(C)[nH]c(=O)[nH]c2=O)cc1 (stereo not drawn)	dFosB activator 16.1
Cc1ccc(NC(=O)CN2C(=O)S/C(=C\c3cccn3C)C2=O)cc1	none
CCOc1ccccc1Nc1cc2n(c(=O)n1)CCc1cc(OC)c(OC)cc1-2	GSIS activator 76.1
CN(C)c1ccc(/C=N/NC(=O)COc2ccccc2)cc1	Neddylation inh 58 | Neddyl inh conf active
CC(=O)N(C)C[C@@H]1Oc2ncc(/C=C/c3ccccc3)cc2C(=O)N([C@@H](C)CO)C[C@H]1C	none (no result: Neddylation inh, Bfl-1 A1 inh, dFosB activator, Vif imaging)
N#Cc1nc(-c2ccccc2F)oc1NCCc1ccccn1	Neddylation inh 39 (no result: Vif imaging) | Neddyl inh conf inactive
Cc1c(C)c2ccc(OC(C)C(=O)N3C[C@H]4C[C@@H](C3)c3cccc(=O)n3C4)c(C)c2oc1=O (stereo partly drawn)	Neddylation inh 44 (no result: GSIS activator) | Neddyl inh conf inactive
Cc1cccc(OCC(=O)N/N=C/c2ccc(N(C)C)cc2)c1	Neddylation inh 43 | Neddyl inh conf active
COc1cc(/C=C/C(=O)NC(C)CCc2ccccc2)cc(OC)c1OC (stereo not drawn)	Neddylation inh 40 | Neddyl inh conf inactive
COC(=O)Cn1c(CCC(=O)O)ccc1-c1ccccc1	Neddylation inh 43 | Neddyl inh conf inactive
Cc1ccc(C)c(OCC(=O)N/N=C/c2ccc(N3CCOCC3)cc2)c1	Neddylation inh 48 (no result: Bfl-1 A1 inh, dFosB activator) | Neddyl inh conf active
CC(NC(=O)C1=CC=CN2CCS(=O)(=O)N=C12)c1ccc(Cl)cc1Cl (stereo not drawn)	Neddylation inh 55 (not shown: Bfl-1 A1 inh)
Cc1ccc(NC(=O)CSc2nsc(SCC(=O)Nc3ccc(C)cc3C)c2C#N)c(C)c1	none
COc1cc(/C=N/Nc2nc3ccccc3[nH]2)cc(Br)c1OCC(=O)N(C)C	Neddylation inh 57 | Neddyl inh conf active
C=CCNc1ncnc2c1[nH]c1ccc(C)cc12	none (not shown: Neddylation inh)
CCCC(=O)Nc1nc(-c2ccc(Cl)s2)cs1	none
C[C@@H]1CN([C@H](C)CO)C(=O)Cc2cc(NS(=O)(=O)c3cccs3)ccc2O[C@H]1CN(C)Cc1ccc2c(c1)OCO2	none (no result: Neddylation inh, Bfl-1 A1 inh, dFosB activator, Vif imaging)

From PubChem BioAssay
